For 13 molecules, growth results are on record in PubChem BioAssay (NCI).

About 83,000 compounds went through this panel and 20% of them were active in at least one assay; those are over-represented in the sample as a whole.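 For each line, cells grew in 96-well plates with the test compound present at a single concentration for 48 hours.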 Calls of active or inactive are those of the source. How the source made its calls: active means growth percent below 10; inactive means the rest.

The experiment deals with HL-60(TB) leukemia. Nature of the experiment: NCI-60 one-dose screen, 48 h (100 = growth as untreated, 0 = no growth, -100 = all killed). The conditions noted are these: 10 µM unless noted.
`CCN(CC)CCCC(C)Nc1cnc(C(=O)Nc2cc(C)cc3cccnc23)cn1` (stereo not drawn): the growth is 76.8% (inactive).

With `[2H]C([2H])([2H])Oc1cccc(/C=C/C(=O)/C=C(/C=C/c2cccc(OC([2H])([2H])[2H])c2OC([2H])([2H])[2H])OB(F)F)c1OC([2H])([2H])[2H]`, the growth is 60% (inactive).

Take `FC(F)(F)c1ccc(-c2nc(-c3nc4cc(Cl)c(Cl)cc4[nH]3)c3ccccn23)cc1`: the growth was 104% (inactive).

As to `CC12CCC3C4(C)COC(c5ccccc5Cl)OC4CCC3(C)C1CC(C1=CCOC1=O)O2` (stereo not drawn), the growth is 26.2% (inactive).

For `Cc1nccc2c3ccc(OCc4cn(-c5ccccc5)nn4)cc3n(CCCc3ccccc3)c12`, the growth was 30.1% (inactive).

As to `COC(=O)/C=C1\SC(=Nc2ccc(F)cc2)N(CCc2c[nH]c3ccccc23)C1=O`, the growth is 73.7% (inactive).

In the case of `O=C1CC(C(F)(F)F)Cc2nc3ccc(Br)cc3cc21` (stereo not drawn), the growth is 89.8% (inactive).

Turning to `COc1cc2ncnc(-n3ncc4cc(NC(=O)Nc5ccc(Cl)c(C)c5)ccc43)c2cc1OC`, the growth was 114% (inactive).

As for `OCCNc1nc(NCCO)nc(Nc2ccc(C3=NN(c4cc(Cl)cc(Cl)c4)C(c4ccc(Cl)cc4)C3)cc2)n1` (stereo not drawn), the growth was 13.7% (inactive).

Take `Cc1[nH]c(N=Nc2ccccc2)nc1N=Nc1ccccc1`: the growth is 8.83% (active).

For the molecule `CN1C(=O)N(C)C2C1NN=c1s/c(=C\c3ccsc3)c(=O)n12` (stereo not drawn), the growth is 5.85% (active).

For the molecule `NC(N)=N/N=C\c1cccc(OCc2ccccc2)c1`, the growth was 55.5% (inactive).

Take `COc1ccccc1/C=N\NC(=S)Nc1ccc(F)cc1`: the growth is 94.5% (inactive).
